Rce1 inh: inhibitors of yeast Ras-converting enzyme | hit rate 0.27% among 290,000 | yeast membranes, quenched prenylated peptide cleavage fluorescence | calls only | AID 2563;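 active = fall in fluorescence gain of 50% or more versus controls, with final raw signal at or below 3038400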;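 note: plate controls were neutral control wells for no effect and wells lacking membranes for full effect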
Target sequence (Q03530 whole entry, looked up): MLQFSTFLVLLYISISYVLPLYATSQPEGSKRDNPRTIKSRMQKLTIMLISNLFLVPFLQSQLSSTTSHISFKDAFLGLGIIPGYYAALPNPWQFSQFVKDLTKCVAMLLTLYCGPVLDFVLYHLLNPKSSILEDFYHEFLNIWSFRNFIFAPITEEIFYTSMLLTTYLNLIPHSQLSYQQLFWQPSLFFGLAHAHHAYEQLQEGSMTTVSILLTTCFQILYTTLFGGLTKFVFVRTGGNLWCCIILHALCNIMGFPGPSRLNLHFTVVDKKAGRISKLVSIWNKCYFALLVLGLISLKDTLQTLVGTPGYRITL
MEKK3 PB1 HTS: modulators (inhibitors or enhancers) of MEK5 binding to human MEKK3 PB1 domain | hit rate 1.4% among 290,000 | bead-based flow cytometry, Alexa488-MEK5 binding to MEKK3; actives lie on both sides; 0 = blocked by unlabeled MEK5, 100 = vehicle | binding response (% of control), % at 10 µM | Q99759 | AID 1529;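 active = binding response more than 3 SD above or below the average of its plate-row segment, actives on both sides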;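 note: Alexa488 bead fluorescence after subtracting the streptavidin-only scavenger bead signal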
UBC13 inh: human UBC13 polyubiquitination inhibition. UBC13 polyubiquitin chain formation, TR-FRET. hit rate 0.47% among 330,000. inhibition, % at 20 µM. P61088; in the data active = inhibition above about 45%, passing the limit was not always enough
Target sequence (P61088 whole entry, looked up): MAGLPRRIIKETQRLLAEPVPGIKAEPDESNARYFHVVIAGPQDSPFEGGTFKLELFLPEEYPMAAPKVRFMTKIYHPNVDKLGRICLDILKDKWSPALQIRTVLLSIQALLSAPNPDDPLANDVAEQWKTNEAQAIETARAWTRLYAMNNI
MEKK2 mut-MEK5: signal of MEK5 binding to mutant human MEKK2 PB1 domain; bead flow cytometry, Alexa488-MEK5 binding to MEKK2 mutant; percent response, % at 10 µM; hit rate 0.35% among 290,000; AID 1530; in the data active = percent response above about 24%, passing the limit was not always enough
MEKK2wt PB1 HTS: raises or lowers MEK5 binding to wildtype human MEKK2 PB1 domain | Q9Y2U5 | hit rate 1.1% among 290,000 | AID 1531 | binding response (% of control), % at 10 µM | bead flow cytometry, Alexa488-MEK5 binding to MEKK2 WT; actives lie on both sides; in the data active = binding response below about 67% or above about 130%
MEKK2wt confirm: raises or lowers MEK5 binding to wildtype human MEKK2, retest. shares compounds with MEKK3 PB1 HTS. bead flow cytometry, Alexa488-MEK5 binding to MEKK2 WT; actives lie on both sides. binding response (% of control), % at 10 µM. hit rate 2.4% among 5,900; in the data active = binding response below about 16% or above about 210%; inactive = in between
MEKK2mut confirm: signal of MEK5 binding to mutant human MEKK2, retest; shares compounds with MEKK3 PB1 HTS; bead flow cytometry, Alexa488-MEK5 binding to MEKK2 mutant; percent response, % at 10 µM; hit rate 2% among 5,900; AID 1893; in the data active = percent response mostly above about 71%, no sharp cut-off; inactive = mostly below about 38%;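 note: higher means compound restores mutant binding toward wildtype level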
MEKK3 confirm: confirmation of inhibitors of MEK5 binding to human MEKK3. shares compounds with MEKK3 PB1 HTS. bead flow cytometry, Alexa488-MEK5 binding to MEKK3; hits give low values. binding response (% of control), % at 10 µM. hit rate 1.8% among 5,900. AID 1894;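 active = binding response below 72% of control, or above a set upper limit, though filed actives all read lower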;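 note: 100% = DMSO only wells and 0% = binding blocked by excess unlabeled MEK5; lower values mean stronger disruption of MEK5 binding to MEKK3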
An asterisk follows results filed as active; i = inactive; ? = inconclusive; / = no result given; + = active, no number; [ ] = another dose, or the depositor's remark. Compounds with a hit are over-represented: about 2.5% of the library has one in this group of screens.

SMILES	Rce1 inh	MEKK3 PB1 HTS	UBC13 inh	MEKK2 mut-MEK5	MEKK2wt PB1 HTS	MEKK2wt confirm	MEKK2mut confirm	MEKK3 confirm
CN(C1CCCCC1)S(=O)(=O)c1ccc(S(=O)(=O)N2CCN(C(=O)c3ccccc3F)CC2)cc1	i	144.0*	-6.3	9.0	133.0	106.0	4.0	106.0
CCCCNc1cc(C(=O)O)cc(S(N)(=O)=O)c1Oc1ccccc1	i	87.0	9.3	-1.0	16.0*[inhibitor]	94.0	-6.0	99.0
COc1ccc(/C=C/c2cc(-c3ccc(C)cc3)o[n+]2C)cc1	i	109.0	11.7	18.0	155.0*	112.0	9.0	95.0
O=C(Nc1ccccc1)c1ccc(S(=O)(=O)N2CCOCC2)cc1	i	136.0*	7.1	10.0	135.0*	103.0	2.0	101.0
COc1ccccc1NC(=O)CNC(=O)c1ccccc1C	i	75.0*[inhibitor]	16.8	-17.0	78.0	102.0	3.0	107.0
ON=C1c2cc(OCCN3CCCCC3)ccc2-c2ccc(OCCN3CCCCC3)cc21	i	117.0	39.8	31.0*	232.0*	180.0	48.0	105.0
COCCOc1ccc(C(F)(F)F)cc1NC(=O)c1ccc(C)cc1	i	93.0	5.9	6.0	101.0	/	/	/
CC(=O)n1c(-c2ccccc2)c(CO)c2ccccc21	i	100.0	3.4	-1.0	95.0	/	/	/
CCOc1ccccc1NC(=S)N1C2CCC1CC(NC(=O)NC13CC4CC(CC(C4)C1)C3)C2 (configuration not stated)	i	72.0*[inhibitor]	-10.7	-16.0	79.0	95.0	-3.0	102.0
C=CCNC(=S)NNC(=O)c1ccc(=O)n(Cc2ccc(Cl)cc2Cl)c1	i	104.0	-3.0	2.0	100.0	/	/	/
Clc1ccc(-n2c(SCc3nc4ccccc4[nH]3)nnc2-c2ccncc2)cc1	i	101.0	-7.9	5.0	104.0	/	/	/
CCCCCCCCC[n+]1cccc2c3ccccc3ccc21	i	106.0	27.7	19.0	135.0*	150.0	29.0	105.0
O=[N+]([O-])c1cccc(-n2nnnc2CN2CCCC2)c1	i	104.0	8.0	-2.0	94.0	/	/	/
CCN1C(=O)/C(=c2\sc3nc(=O)c(Cc4ccccc4)nn3c2=O)c2ccccc21	i	123.0	-7.3	26.0	109.0	/	/	/
Cc1cc(C(=O)Nc2ccccc2)oc(=O)c1	i	49.0*[inhibitor]	-11.1	-25.0	66.0	99.0	-7.0	91.0
Cc1ccc2nc(C)c(C(=O)NN=C3CCCCCC3)n2c1	i	109.0	5.8	-5.0	98.0	/	/	/
CN(CCO)C(=O)c1cccc2c1-c1ccccc1C2=O	i	81.0*[inhibitor]	3.2	-11.0	90.0	101.0	-1.0	101.0
COCCC(=O)N1CCC(Oc2ccc(C(=O)NCCc3cnn(C)c3)cc2)CC1	i	96.0	-8.4	-9.0	101.0	/	/	/
CCN(CC)c1ccc(CNc2ccc3c(c2)ncn3C(C)(C)C)cc1	i	110.0	8.3	16.0	135.0*	134.0	16.0	105.0
COc1cccc2cc(CC(=O)c3ccccc3)c(=O)oc12	i	108.0	8.2	11.0	110.0	/	/	/
CN(Cc1ccc(Cl)cc1Cl)C(=O)CNC(=O)c1ccc2c(c1)OCO2	i	/	2.2	/	/	/	/	/
CCCCCCCCCCCCCCCC[n+]1cccc2ccccc21	/	133.0*	102.1*	9.0	157.0*	252.0*	165.0*	112.0
CCOC(=O)Cc1csc(NC(=O)c2sc3nc4cc(C)ccc4cc3c2N)n1	i	144.0*	-32.4	13.0	93.0	110.0	13.0	110.0
Cc1nn2c(COc3ccc(NC(=O)c4ccccc4Cl)cc3)nnc2c2ccccc12	i	119.0	-4.1	0.0	107.0	/	/	/
O=C(N/N=C/c1ccccc1F)NC1CCCCC1	i	140.0*	9.1	1.0	105.0	69.0	-17.0	68.0*
SMILES	Rce1 inh	MEKK3 PB1 HTS	UBC13 inh	MEKK2 mut-MEK5	MEKK2wt PB1 HTS	MEKK2wt confirm	MEKK2mut confirm	MEKK3 confirm
COc1cc(-c2nc3n(n2)C(c2ccncc2)C(C(N)=O)=C(C)N3)cc(OC)c1OC (configuration not stated)	i	122.0*	4.3	5.0	114.0	57.0	-20.0	85.0
COCC(=O)N1CCC(Oc2ccc(C(=O)NCCc3ccncc3)cc2)CC1	i	128.0*	1.8	+	610.0*	107.0	3.0	106.0
Cc1oc(-c2ccccc2Cl)nc1CSc1nc2c(c(=O)[nH]1)CCC2	i	75.0*[inhibitor]	-7.1	-8.0	81.0	97.0	-3.0	100.0
COc1ccc2nc(N/C(N)=N/C(=S)Nc3ccccc3)nc(C)c2c1	i	100.0	-6.5	-8.0	91.0	/	/	/
Cc1cccc(N2CCc3c2nc2ccc(Br)cc2c3N)c1	+	124.0*	?	18.0	96.0	121.0	22.0	111.0
COc1ccc(C(=O)/C=C/Nc2ccc([N+](=O)[O-])cc2)cc1	i	70.0*[inhibitor]	-6.2	-1.0	91.0	101.0	2.0	103.0
CN1CCN(C2=Cc3ccccc3Sc3cc(F)c(F)cc32)CC1	i	107.0	9.4	10.0	123.0	/	/	/
O=C(Cc1ccc([N+](=O)[O-])cc1)NCc1ccccc1Cl	i	146.0*	-1.9	1.0	108.0	98.0	-4.0	102.0
Nc1nnn(CC(=O)N/N=C/c2ccncc2)n1	i	130.0*	0.2	25.0	120.0	103.0	-6.0	101.0
CC(C)N1CC(C(=O)Nc2ccc(F)c(Cl)c2)CC1=O (configuration not stated)	i	106.0	-6.5	2.0	103.0	/	/	/
CC(C)Sc1n[nH]c(=O)n1-c1ccccc1	i	102.0	2.9	0.0	100.0	/	/	/
CCOc1ccc(C(C)C)cc1S(=O)(=O)n1ccnc1C	i	100.0	2.0	-2.0	101.0	/	/	/
Cc1ccccc1NC(=O)c1c(C)nc(SCC(=O)OCc2ccccc2)c(C#N)c1-c1ccc(F)cc1	i	144.0*	?	1.0	111.0	101.0	-5.0	98.0
CCN1CCN(Cc2ccc(NC(=O)c3ccc(C)c(NC(=O)c4cccc5[nH]ccc45)c3)cc2C(F)(F)F)CC1	i	106.0	16.3	74.0*	124.0	187.0	55.0	100.0
O=C(Cn1c(O)c(/C=C2\C=Nc3ccccc32)sc1=O)Nc1ccc2c(c1)OCO2	i	79.0*[inhibitor]	-10.6	-4.0	80.0	104.0	12.0	102.0
CCOc1ccc(C2NCCc3cc(OC)c(OC)cc32)cc1OC (configuration not stated)	i	103.0	2.8	1.0	104.0	/	/	/
CCc1nc(SCC(=O)N2CCOCC2)c2c(=O)n(C)c(=O)n(C)c2n1	i	112.0	3.6	6.0	111.0	/	/	/
Cc1ccc(CNC(=O)C(=O)Nc2nccs2)cc1	i	108.0	8.5	6.0	109.0	/	/	/

Screens from PubChem.
